Compounds with a hit are over-represented: about 1.4% of the library has one in this group of screens.
KCNH2 3.1 inh = KCNH2 3.1 (human) potassium channel inhibition | U2OS KCNH2 3.1, thallium flux FluxOr; stronger effect = lower value | activity change, % (tested at about 1.8 µM) | 340,000 compounds, 0.95% hits | AID 720553;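 active = maximum activity change below -70%; inconclusive = maximum activity change from -70% to -50%; inactive = maximum activity change above -50%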;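 also: thallium influx rate constant from kinetic fluorescence after stimulation buffer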
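Kinetic fluorescence (2 min after stimulation buffer) measures Tl+ influx through KCNH2 3.1 expressed by viral transduction in U2OS cells; the rate constant is normalized against DMSO controls serving as positive and negative references.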
EPAC2 antagonist = EPAC2 (human) antagonism. Q8WZA2. EPAC2 GEF exchange of Rap1B-BODIPY-GDP, fluorescence. Potency, µM (doses to about 114 µM), hits mostly inhibitors. 360,000 compounds, 0.18% hits; also: nearly all actives have a fitted effect of over 45% in size
EPAC1 antagonist = EPAC1 (human) antagonism. O95398. EPAC1 GEF assay, Rap1b-BODIPY-GDP exchange fluorescence. Potency, µM (doses to about 115 µM), most hits filed as inhibitors. 360,000 compounds, 0.14% hits; also: nearly all actives have a fitted effect of over 50% in size
Target sequence (O95398 whole entry, looked up): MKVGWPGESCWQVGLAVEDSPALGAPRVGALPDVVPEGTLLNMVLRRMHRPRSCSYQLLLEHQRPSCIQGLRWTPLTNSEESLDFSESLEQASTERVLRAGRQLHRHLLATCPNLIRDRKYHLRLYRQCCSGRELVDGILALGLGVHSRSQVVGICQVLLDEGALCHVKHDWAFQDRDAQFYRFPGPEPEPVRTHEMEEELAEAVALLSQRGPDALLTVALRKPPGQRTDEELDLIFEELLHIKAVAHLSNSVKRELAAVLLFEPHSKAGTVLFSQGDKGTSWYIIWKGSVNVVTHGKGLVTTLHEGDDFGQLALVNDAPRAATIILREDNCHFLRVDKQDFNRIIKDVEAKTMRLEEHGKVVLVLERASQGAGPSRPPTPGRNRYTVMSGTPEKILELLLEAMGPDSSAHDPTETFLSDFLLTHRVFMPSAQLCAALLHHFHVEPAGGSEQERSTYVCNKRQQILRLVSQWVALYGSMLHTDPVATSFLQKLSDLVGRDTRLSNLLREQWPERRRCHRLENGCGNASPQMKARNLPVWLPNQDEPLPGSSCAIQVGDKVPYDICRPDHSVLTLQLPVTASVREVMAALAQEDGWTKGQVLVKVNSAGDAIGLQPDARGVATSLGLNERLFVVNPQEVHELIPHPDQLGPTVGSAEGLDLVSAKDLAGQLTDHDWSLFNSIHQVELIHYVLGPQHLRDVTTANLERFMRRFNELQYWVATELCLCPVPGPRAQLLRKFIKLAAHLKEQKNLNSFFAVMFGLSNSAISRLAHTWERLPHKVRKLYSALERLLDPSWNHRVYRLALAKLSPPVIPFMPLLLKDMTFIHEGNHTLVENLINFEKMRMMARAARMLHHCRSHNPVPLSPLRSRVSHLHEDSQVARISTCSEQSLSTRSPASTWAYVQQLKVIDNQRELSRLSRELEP
EPAC2 agonist = EPAC2 (human) agonism; AID 720711; Q8WZA2; Potency, µM (titrated, usually from 154 µM), actives largely listed as activators; EPAC2 activation, biochemical qHTS; response scale: 100% = 6.5 mM cAMP response; 360,000 compounds, 0.079% hits; also: nearly all actives have a fitted effect of over 50% in size
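Readout is BODIPY fluorescence (480 nm excitation, 540 nm emission), which falls as labeled GDP is exchanged off Rap1B. EPAC2 at 100 nM acted on 250 nM RAP1B-BODIPY-GDP with 50 uM GDP present.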
KCNH2 WT inh = inhibitors of human wildtype KCNH2 potassium channel. Q12809. U2OS, BacMam KCNH2, thallium flux FluxOr; stronger effect = lower value. activity change, % at 1.84 µM. 340,000 compounds, 0.37% hits. AID 720551;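 active = maximum activity change below -70%; inconclusive = maximum activity change between -70% and -50%; inactive = maximum activity change above -50%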
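U2OS cells transduced with wild-type KCNH2 virus are loaded with FluxOr dye for 45 min, and thallium flux is measured in kinetic reads before and after stimulation buffer. Rate constants are normalized to DMSO controls.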
EPAC1 agonist = activates human EPAC1 exchange factor; O95398; EPAC1 agonist qHTS, biochemical assay; response scale: 100% = response to 6.5 mM cAMP; Potency, µM (doses to about 154 µM), usual class: activators; 360,000 compounds, 0.073% hits; AID 720707; also: nearly all actives have a fitted effect of over 60% in size
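Normalized to 6.5 mM cAMP, activity reflects EPAC1-catalysed release of BODIPY-GDP from Rap1B, followed kinetically over 30 min at 480 nm excitation, 540 nm emission. Reaction contained 100 nM EPAC1, 250 nM Rap1B-BODIPY-GDP, 50 uM GDP.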
A number is an active result. Unless noted, calls follow the shape of the dose curve; as a rule, active = well fitted curve in the direction sought with a large enough effect; inconclusive = small, poorly fitted or top-dose-only effect, or another doubt; inactive = no such curve, though single readings can be large; an effect the other way counts as inactive or inconclusive.

`CN(C)S(=O)(=O)c1ccc(C(=O)NCC(C)(C)CN=C2NS(=O)(=O)c3ccccc32)cc1` gave KCNH2 3.1 inh inactive, EPAC2 antagonist inactive, EPAC1 antagonist inactive, EPAC2 agonist inactive, KCNH2 WT inh inactive and EPAC1 agonist inactive.
For O=C(O)COc1ccc(NC(=O)C(c2ccccc2)c2ccccc2)cc1 the results were KCNH2 3.1 inh inactive, EPAC2 antagonist 20µM, EPAC1 antagonist inactive, EPAC2 agonist inactive, KCNH2 WT inh inactive and EPAC1 agonist inactive.
For CC(NC(=O)Nc1ccc(O)cc1)(C(F)(F)F)C(F)(F)F the results were KCNH2 3.1 inh inactive, EPAC2 antagonist inconclusive, EPAC1 antagonist 79µM, EPAC2 agonist inactive, KCNH2 WT inh inactive and EPAC1 agonist inactive.
Screening C/C(=N\NC(=O)CN1CCN(Cc2ccccc2)CC1)c1ccncc1 returned KCNH2 3.1 inh inactive, EPAC2 antagonist inactive, EPAC1 antagonist inactive, EPAC2 agonist inactive, KCNH2 WT inh inactive and EPAC1 agonist inactive.
Screening COc1ccccc1N1CCN(C(=O)CSc2nc3ccccc3o2)CC1 returned KCNH2 3.1 inh inactive, EPAC2 antagonist inactive, EPAC1 antagonist inactive, EPAC2 agonist inactive, KCNH2 WT inh inactive and EPAC1 agonist inactive.
`COc1ccc(S(=O)Cc2ccc(C(=O)NCc3cccc(OC)c3)o2)cc1` (stereo not given) gave KCNH2 3.1 inh inactive, EPAC2 antagonist inactive, EPAC1 antagonist inactive, EPAC2 agonist inactive, KCNH2 WT inh inactive and EPAC1 agonist inactive.
`COc1ccc(CCNC(=O)C(=O)NCC2OCCN2S(=O)(=O)c2cc(F)ccc2F)cc1OC` (stereo not given) gave KCNH2 3.1 inh inactive, EPAC2 antagonist inactive, EPAC1 antagonist inconclusive, EPAC2 agonist inactive, KCNH2 WT inh inactive and EPAC1 agonist inactive.
For O=C(NCCN1CCN(c2ccc([N+](=O)[O-])cc2)CC1)NCc1ccccc1 the results were KCNH2 3.1 inh -73, EPAC2 antagonist inactive, EPAC1 antagonist inactive, EPAC2 agonist inactive, KCNH2 WT inh inactive and EPAC1 agonist inactive.
S=C(NCCC1=CCCCC1)NCc1ccco1 was read as KCNH2 3.1 inh inactive, EPAC2 antagonist inactive, EPAC1 antagonist inactive, EPAC2 agonist inactive, KCNH2 WT inh inactive and EPAC1 agonist inactive.
For CCOC(=O)C1(CCOc2ccccc2)CCN(Cc2ccc(O)cc2)CC1 the results were KCNH2 3.1 inh -84, EPAC2 antagonist inactive, EPAC1 antagonist inactive, EPAC2 agonist inactive, KCNH2 WT inh inactive and EPAC1 agonist inactive.
Screening Cc1ccc(C)c(S(=O)(=O)/N=C2\C=C(NS(=O)(=O)c3ccccc3)C(=O)c3ccccc32)c1 returned KCNH2 3.1 inh inactive, EPAC2 antagonist inconclusive, EPAC1 antagonist inactive, EPAC2 agonist inactive, KCNH2 WT inh inactive and EPAC1 agonist inactive.
`O=C(O)COc1ccc(/C=N/NC(=O)c2ccc(-c3csc(Nc4ccc(Cl)cc4)n3)cc2)cc1` gave KCNH2 3.1 inh inactive, EPAC2 antagonist inconclusive, EPAC1 antagonist 7.9µM, EPAC2 agonist inactive, KCNH2 WT inh inactive and EPAC1 agonist inactive.
Screening CNC(=O)c1cc2cc(OC)ccc2n1CCN(Cc1ccccc1)Cc1ccccc1 returned KCNH2 3.1 inh -75.4, EPAC2 antagonist inactive, EPAC1 antagonist inactive, EPAC2 agonist inactive, KCNH2 WT inh inactive and EPAC1 agonist inactive.
For COc1ccc(CCN(C)CC(O)COC(c2ccc(F)cc2)c2ccc(F)cc2)cc1OC (stereo not given) the results were KCNH2 3.1 inh -112, EPAC2 antagonist inactive, EPAC1 antagonist inactive, EPAC2 agonist inactive, KCNH2 WT inh -144 and EPAC1 agonist inactive.
O=C(CCN1CCN(c2ccc([N+](=O)[O-])cc2)CC1)c1ccc(Cl)cc1 was read as KCNH2 3.1 inh -113, EPAC2 antagonist inactive, EPAC1 antagonist inactive, EPAC2 agonist inactive, KCNH2 WT inh -77 and EPAC1 agonist inactive.
Screening CCCN(Cc1nnc(-c2ccccc2Cl)o1)C(=O)c1cc2ccccc2o1 returned KCNH2 3.1 inh inactive, EPAC2 antagonist inactive, EPAC1 antagonist inactive, EPAC2 agonist inactive, KCNH2 WT inh inactive and EPAC1 agonist inactive.
For COc1ccc(-c2noc(CCC(=O)NCCc3ccccc3)n2)cc1 the results were KCNH2 3.1 inh inactive, EPAC2 antagonist inactive, EPAC1 antagonist inactive, EPAC2 agonist inactive, KCNH2 WT inh inactive and EPAC1 agonist inactive.
`COc1ccc(/C=N/Nc2ccc(C(=O)O)cc2)cc1OC` gave KCNH2 3.1 inh inactive, EPAC2 antagonist inactive, EPAC1 antagonist inactive, EPAC2 agonist inactive, KCNH2 WT inh inactive and EPAC1 agonist inactive.
Screening O=C(NCCN1CCN(Cc2ccccc2)CC1)Nc1cc(Cl)cc(Cl)c1 returned KCNH2 3.1 inh -93, EPAC2 antagonist inactive, EPAC1 antagonist inactive, EPAC2 agonist inactive, KCNH2 WT inh inconclusive and EPAC1 agonist inactive.
Screening Cc1cccc(OC(C)C(=O)Nc2ccc(S(=O)(=O)N3CCCC3)cc2)c1 (stereo not given) returned KCNH2 3.1 inh -188, EPAC2 antagonist inactive, EPAC1 antagonist inconclusive, EPAC2 agonist inactive, KCNH2 WT inh inactive and EPAC1 agonist inactive.
CCC(Sc1nc2cc3c(cc2c(=O)n1Cc1ccco1)OCO3)C(=O)Nc1ccccc1OC (stereo not given) was read as EPAC2 antagonist inactive, EPAC1 antagonist inactive, EPAC2 agonist inactive, KCNH2 WT inh inactive and EPAC1 agonist inactive.
O=C(c1ccco1)N1CCN(S(=O)(=O)c2ccc(Br)cc2)CC1 was read as KCNH2 3.1 inh inactive, EPAC2 antagonist inactive, EPAC1 antagonist inactive, EPAC2 agonist inactive, KCNH2 WT inh inactive and EPAC1 agonist inactive.
For N/C(=N\N=C/c1ccc(Br)cc1)N/N=C\c1ccc(Br)cc1 the results were KCNH2 3.1 inh inconclusive, EPAC2 antagonist inactive, EPAC1 antagonist inactive, EPAC2 agonist inactive, KCNH2 WT inh inactive and EPAC1 agonist inactive.
CS(=O)(=O)NCCSCc1ccccc1 was read as KCNH2 3.1 inh inactive, EPAC2 antagonist inactive, EPAC1 antagonist inactive, EPAC2 agonist inactive, KCNH2 WT inh inactive and EPAC1 agonist inactive.
CCCC(=O)OCCNc1cc(SCc2ccco2)c2nonc2c1[N+](=O)[O-] was read as KCNH2 3.1 inh inactive, EPAC2 antagonist inactive, EPAC1 antagonist 40µM, EPAC2 agonist inactive, KCNH2 WT inh inactive and EPAC1 agonist inactive.
`CC(C)CCn1cnc2c(cnn2-c2ccc(F)cc2)c1=O` gave KCNH2 3.1 inh -137, EPAC2 antagonist inactive, EPAC1 antagonist inactive, EPAC2 agonist inactive, KCNH2 WT inh -181 and EPAC1 agonist inactive.
Screening CN(CCOc1ccc(Br)cc1)CC(O)COc1ccc(C#N)cc1 (stereo not given) returned KCNH2 3.1 inh -120, EPAC2 antagonist inactive, EPAC1 antagonist inactive, EPAC2 agonist inactive, KCNH2 WT inh -113 and EPAC1 agonist inactive.

Screening results deposited in PubChem by National Center for Advancing Translational Sciences (NCATS).
